Laboratory results from PubChem BioAssay.

These compounds were tested on Fibrinogen (Alexa647-labelled) (assay: fibrinogen binders on compound microarrays, profiling panel, artefact control for SMM control-protein annotation, biochemical, small-molecule microarray, 635/667 nm fluorescence (AID 1131;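 also: z-score merges 667 nm fluorescence with per-spot signal-to-noise over triplicate slides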)). Details: fibrinogen-A647 binding fluorescence, higher = more signal.

Compound	composite z-score
C[C@]1(C(=O)NCc2ccccc2)c2ccccc2C(=O)N(Cc2ccc(OC(F)(F)F)cc2)[C@H]1c1ccc(CO)cc1	-0.38
CC(=O)Nc1cc(Br)ccc1C(=O)O	0.805
COC(=O)C[C@H]1O[C@]2(C(=O)N(Cc3ccccc3)c3ccc(NC(C)=O)cc32)[C@@H](C)[C@@H]1[Si](C)(C)c1ccc(OC)cc1	0.483
COCCOC(=O)N1C(=O)[C@@]2(c3cc(C#CCC(C(=O)OC)C(=O)OC)ccc31)[C@H](C(=O)N1CCN(c3ncccn3)CC1)[C@H]1C(=O)O[C@H](c3ccccc3)[C@H](c3ccccc3)N1[C@@H]2c1ccc(OCCO)cc1	0.993
O=c1cccc(C=Cc2ccccc2)o1	-0.58
CCCCC(CC)C(O)C1C=CC2C(=O)N(c3ccccc3)C(=O)C2N1Nc1ccccc1 (centres undefined)	0.881
COc1ccc([Si](C)(C)[C@@H]2[C@@H](CC(=O)N(CCO)Cc3ccccc3)O[C@]3(C(=O)N(C)c4ccccc43)[C@H]2C)cc1	0.958
CC(C)C[C@@H]1NC(=O)[C@H]2C[C@@H](C(=O)NCCCCCNC(=O)CS)[C@@H](c3cccc(OCCO)c3)N2C1=O	0.374
O=C(OCCF)C1=CCC(c2cccc(Cl)c2)O1 (centres undefined)	-0.137
O=C(O)[C@@]1(Cc2ccccc2)N=C(c2ccc(OCCCO)cc2)O[C@H]1c1ccccc1	0.967
CO[C@H]1O[C@H](CO)[C@@H](OC(=O)Nc2ccc(Oc3ccccc3)cc2)[C@H](OC(=O)Nc2ccccc2)[C@H]1OC(=O)Nc1ccccc1	0.985
O=C(CS)NCCCCCCNC(=O)[C@H]1C[C@H]2C(=O)NCC(=O)N2[C@H]1c1ccc(O)cc1	-0.634
COCCOC(=O)N1C(=O)[C@@]2(c3cc(C#CCCO)ccc31)[C@H](c1ccc(O)cc1)N1[C@H](c3ccccc3)[C@H](c3ccccc3)OC(=O)[C@H]1[C@@H]2C(N)=O	0.19
CC(C)(C)N1CC=CC23O[C@@H]4/C=C\CCCOC(=O)C4[C@H]2C(=O)N(CCO)[C@@H]3C1=O (some centres undefined)	-0.233
